Values joined by “and” are separate entries in the source; they are usually repeats but may differ in a detail not shown here. Equal entries are not always repeated. In all, about 5,500 compounds went through this assay and about 2,000 (36%) were called active. Not shown: some 18% with an inconclusive outcome. This is one part of the list. Values without a mark were called inactive. No stated cut-off is given here; in the data, active means normalized growth mostly below about 0.91 (no sharp cut-off); inconclusive means no clear call, values can overlap the other calls; inactive means mostly above about 0.92.
Assay: chemical genetic growth profiling, strain panel (AID 1159580);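 further: tested at 20 µM; growth read once vehicle control cultures reached saturation at 30 °C; 1 = growth at the plate median or of vehicle wells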
Settings: growth OD
[1] = S. cerevisiae deletion strains, locus YGR078C, strain PAC10, stronger effect = lower value
[2] = S. cerevisiae deletion strains, locus YMR263W, strain SAP30, stronger effect = lower value
[3] = S. cerevisiae deletion strains, locus YNL153C, strain GIM3, stronger effect = lower value
[4] = S. cerevisiae deletion strains, locus YNL322C, strain KRE1, stronger effect = lower value

## NCCCC(N)(C(=O)O)C(F)F (stereo not drawn)
S. cerevisiae deletion strains, locus YAL040C, strain CLN3, stronger effect = lower value
  normalized growth: 0.996
S. cerevisiae deletion strains, locus YCL061C, strain MRC1 (second series), stronger effect = lower value
  normalized growth: 1
S. cerevisiae deletion strains, locus YDR363W, strain ESC2, stronger effect = lower value
  normalized growth: 0.981
S. cerevisiae deletion strains, locus YER002W, strain NOP16, stronger effect = lower value
  normalized growth: 0.996
[1]
  normalized growth: 1.01
[2]
  normalized growth: 0.994
[3]
  normalized growth: 1.02
S. cerevisiae deletion strains, locus YNL175C, strain NOP13, stronger effect = lower value
  normalized growth: 1
S. cerevisiae deletion strains, locus YNL197C, strain WHI3, stronger effect = lower value
  normalized growth: 0.983
S. cerevisiae deletion strains, locus YNL224C, strain SQS1, stronger effect = lower value
  normalized growth: 1.01
[4]
  normalized growth: 0.986
S. cerevisiae deletion strains, locus YOR083W, strain WHI5 (second series), stronger effect = lower value
  normalized growth: 1.01
S. cerevisiae deletion strains, locus YPL241C, strain CIN2, stronger effect = lower value
  normalized growth: 1

## OCC(S)CS (stereo not drawn)
S. cerevisiae deletion strains, locus YAL013W, strain DEP1, stronger effect = lower value
  normalized growth: 0.987
S. cerevisiae deletion strains, locus YBR021W, strain FUR4, stronger effect = lower value
  normalized growth: 0.999
S. cerevisiae deletion strains, locus YBR229C, strain ROT2, stronger effect = lower value
  normalized growth: 0.96
S. cerevisiae deletion strains, locus YCL029C, strain bik1, stronger effect = lower value
  normalized growth: 0.983
S. cerevisiae deletion strains, locus YDL035C, strain GPR1, stronger effect = lower value
  normalized growth: 0.979
S. cerevisiae deletion strains, locus YDL074C, strain BRE1, stronger effect = lower value
  normalized growth: 0.963
S. cerevisiae deletion strains, locus YDL101C, strain DUN1, stronger effect = lower value
  normalized growth: 0.985
S. cerevisiae deletion strains, locus YDL134C, strain PPH21, stronger effect = lower value
  normalized growth: 0.976
S. cerevisiae deletion strains, locus YDL185W, strain tfp1, stronger effect = lower value
  normalized growth: 0.935
S. cerevisiae deletion strains, locus YDL192W, strain arf1, stronger effect = lower value
  normalized growth: 0.964
S. cerevisiae deletion strains, locus YDR101C, strain arx1, stronger effect = lower value
  normalized growth: 0.978
S. cerevisiae deletion strains, locus YDR150W, strain NUM1, stronger effect = lower value
  normalized growth: 0.981
S. cerevisiae deletion strains, locus YDR162C, strain NBP2, stronger effect = lower value
  normalized growth: 0.966
S. cerevisiae deletion strains, locus YDR318W, strain mcm21, stronger effect = lower value
  normalized growth: 1
S. cerevisiae deletion strains, locus YDR388W, stronger effect = lower value
  normalized growth: 0.982
S. cerevisiae deletion strains, locus YDR502C, strain sam2, stronger effect = lower value
  normalized growth: 0.974
S. cerevisiae deletion strains, locus YER110C, stronger effect = lower value
  normalized growth: 0.983
S. cerevisiae deletion strains, locus YER155C, strain BEM2, stronger effect = lower value
  normalized growth: 0.999
S. cerevisiae deletion strains, locus YER167W, strain BCK2, stronger effect = lower value
  normalized growth: 1.02
S. cerevisiae deletion strains, locus YGL078C, strain dbp3, stronger effect = lower value
  normalized growth: 0.992
S. cerevisiae deletion strains, locus YGL086W, strain mad1, stronger effect = lower value
  normalized growth: 1.01
S. cerevisiae deletion strains, locus YGL248W, strain PDE1, stronger effect = lower value
  normalized growth: 0.972
[1]
  normalized growth: 0.972
S. cerevisiae deletion strains, locus YGR135W, strain pre9, stronger effect = lower value
  normalized growth: 0.962
S. cerevisiae deletion strains, locus YGR229C, strain SMI1, stronger effect = lower value
  normalized growth: 0.986
S. cerevisiae deletion strains, locus YGR252W, strain gcn5, stronger effect = lower value
  normalized growth: 0.949
S. cerevisiae deletion strains, locus YHR030C, strain SLT2, stronger effect = lower value
  normalized growth: 1.01 and 0.959
S. cerevisiae deletion strains, locus YHR079C, strain IRE1 (second series), stronger effect = lower value
  normalized growth: 1.01
S. cerevisiae deletion strains, locus YHR079C, strain IRE1, stronger effect = lower value
  normalized growth: 0.931
S. cerevisiae deletion strains, locus YHR094C, strain hxt1, stronger effect = lower value
  normalized growth: 0.98
S. cerevisiae deletion strains, locus YHR129C, strain ARP1, stronger effect = lower value
  normalized growth: 1
S. cerevisiae deletion strains, locus YHR200W, strain rpn10, stronger effect = lower value
  normalized growth: 0.974
S. cerevisiae deletion strains, locus YIL066C, strain RNR3, stronger effect = lower value
  normalized growth: 0.967
S. cerevisiae deletion strains, locus YIL073C, strain SPO22, stronger effect = lower value
  normalized growth: 1.03
S. cerevisiae deletion strains, locus YIL125W, strain kgd1, stronger effect = lower value
  normalized growth: 0.966
S. cerevisiae deletion strains, locus YIR030C, strain dcg1, stronger effect = lower value
  normalized growth: 0.989
S. cerevisiae deletion strains, locus YJL095W, strain BCK1, stronger effect = lower value
  normalized growth: 1.01 and 0.978
S. cerevisiae deletion strains, locus YJL134W, strain LCB3, stronger effect = lower value
  normalized growth: 0.994
S. cerevisiae deletion strains, locus YJL168C, strain set2, stronger effect = lower value
  normalized growth: 0.984
S. cerevisiae deletion strains, locus YJL187C, strain SWE1 (second series), stronger effect = lower value
  normalized growth: 0.973
S. cerevisiae deletion strains, locus YJR043C, strain POL32, stronger effect = lower value
  normalized growth: 1.3 [resistant] (active)
S. cerevisiae deletion strains, locus YJR066W, strain TOR1, stronger effect = lower value
  normalized growth: 0.933
S. cerevisiae deletion strains, locus YJR075W, strain HOC1, stronger effect = lower value
  normalized growth: 0.974
S. cerevisiae deletion strains, locus YKL009W, strain mrt4, stronger effect = lower value
  normalized growth: 1
S. cerevisiae deletion strains, locus YKL068W, stronger effect = lower value
  normalized growth: 0.984
S. cerevisiae deletion strains, locus YKL085W, strain MDH1 (second series), stronger effect = lower value
  normalized growth: 1.04
S. cerevisiae deletion strains, locus YKL085W, strain MDH1, stronger effect = lower value
  normalized growth: 1.04
S. cerevisiae deletion strains, locus YKL190W, strain CNB1, stronger effect = lower value
  normalized growth: 0.985
S. cerevisiae deletion strains, locus YKR001C, strain vps1, stronger effect = lower value
  normalized growth: 0.978
S. cerevisiae deletion strains, locus YLR039C, strain RIC1, stronger effect = lower value
  normalized growth: 1
S. cerevisiae deletion strains, locus YLR058C, strain SHM2, stronger effect = lower value
  normalized growth: 0.984
S. cerevisiae deletion strains, locus YLR102C, strain apc9, stronger effect = lower value
  normalized growth: 0.979
S. cerevisiae deletion strains, locus YLR113W, strain HOG1, stronger effect = lower value
  normalized growth: 1.02
S. cerevisiae deletion strains, locus YLR262C, strain YPT6, stronger effect = lower value
  normalized growth: 0.996
S. cerevisiae deletion strains, locus YLR268W, strain sec22, stronger effect = lower value
  normalized growth: 0.955
S. cerevisiae deletion strains, locus YLR330W, strain CHS5, stronger effect = lower value
  normalized growth: 1.01
S. cerevisiae deletion strains, locus YLR342W, strain FKS1 (second series), stronger effect = lower value
  normalized growth: 1.01
S. cerevisiae deletion strains, locus YLR371W, strain rom2, stronger effect = lower value
  normalized growth: 0.986
S. cerevisiae deletion strains, locus YLR418C, strain cdc73, stronger effect = lower value
  normalized growth: 0.941
S. cerevisiae deletion strains, locus YML016C, strain PPZ1, stronger effect = lower value
  normalized growth: 1
S. cerevisiae deletion strains, locus YML032C, strain rad52, stronger effect = lower value
  normalized growth: 0.973
S. cerevisiae deletion strains, locus YML124C, strain tub3, stronger effect = lower value
  normalized growth: 0.989
S. cerevisiae deletion strains, locus YMR078C, strain ctf18, stronger effect = lower value
  normalized growth: 0.995
S. cerevisiae deletion strains, locus YMR223W, strain ubp8, stronger effect = lower value
  normalized growth: 0.999
[2]
  normalized growth: 0.974
S. cerevisiae deletion strains, locus YMR307W, strain GAS1, stronger effect = lower value
  normalized growth: 1.08
S. cerevisiae deletion strains, locus YNL067W, strain RPL9B, stronger effect = lower value
  normalized growth: 0.964
S. cerevisiae deletion strains, locus YNL128W, strain TEP1, stronger effect = lower value
  normalized growth: 0.974
[3]
  normalized growth: 0.973
S. cerevisiae deletion strains, locus YNL183C, strain NPR1, stronger effect = lower value
  normalized growth: 0.97
S. cerevisiae deletion strains, locus YNL233W, strain BNI4, stronger effect = lower value
  normalized growth: 1
S. cerevisiae deletion strains, locus YNL250W, strain rad50, stronger effect = lower value
  normalized growth: 0.973
S. cerevisiae deletion strains, locus YNL271C, strain bni1, stronger effect = lower value
  normalized growth: 0.988
S. cerevisiae deletion strains, locus YNL298W, strain CLA4, stronger effect = lower value
  normalized growth: 0.978
S. cerevisiae deletion strains, locus YNL307C, strain MCK1, stronger effect = lower value
  normalized growth: 0.998
[4]
  normalized growth: 0.978
S. cerevisiae deletion strains, locus YNR052C, strain pop2, stronger effect = lower value
  normalized growth: 0.987
S. cerevisiae deletion strains, locus YOL006C, strain TOP1, stronger effect = lower value
  normalized growth: 0.849
S. cerevisiae deletion strains, locus YOL012C, strain htz1
  normalized growth: 0.787
S. cerevisiae deletion strains, locus YOL147C, strain pex11, stronger effect = lower value
  normalized growth: 0.987
S. cerevisiae deletion strains, locus YOR061W, strain CKA2, stronger effect = lower value
  normalized growth: 0.969
S. cerevisiae deletion strains, locus YOR069W, strain VPS5, stronger effect = lower value
  normalized growth: 1.14 [resistant] (active)
S. cerevisiae deletion strains, locus YOR136W, strain idh2, stronger effect = lower value
  normalized growth: 0.992
S. cerevisiae deletion strains, locus YOR144C, strain elg1, stronger effect = lower value
  normalized growth: 0.976
S. cerevisiae deletion strains, locus YOR184W, strain ser1, stronger effect = lower value
  normalized growth: 0.996
S. cerevisiae deletion strains, locus YOR231W, strain MKK1, stronger effect = lower value
  normalized growth: 0.921
S. cerevisiae deletion strains, locus YOR316C, strain cot1, stronger effect = lower value
  normalized growth: 0.979
S. cerevisiae deletion strains, locus YPL055C, strain LGE1, stronger effect = lower value
  normalized growth: 0.955
S. cerevisiae deletion strains, locus YPL256C, strain CLN2, stronger effect = lower value
  normalized growth: 1.01
S. cerevisiae deletion strains, locus YPR119W, strain clb2, stronger effect = lower value
  normalized growth: 0.994
S. cerevisiae deletion strains, locus YPR141C, strain kar3, stronger effect = lower value
  normalized growth: 0.967
S. cerevisiae deletion strains, locus YPR163C, strain tif3, stronger effect = lower value
  normalized growth: 0.988
S. cerevisiae deletion strains, locus YPR167C, strain met16, stronger effect = lower value
  normalized growth: 0.968
S. cerevisiae deletion strains, strain wtn01, stronger effect = lower value
  normalized growth: 0.961
S. cerevisiae strains, strain wild type, stronger effect = lower value
  normalized growth: 0.99
